Laboratory results published in PubChem BioAssay AID1159580 (chemical genetic matrix, 2015).
The campaign covered roughly 5,500 compounds. About 2,000 (36%) were called active. Inconclusive results (about 18%) are left out. Cut-off read from the data, not from the text of the source: active = normalized growth mostly below about 0.91 (no sharp cut-off); inconclusive = no clear call, values can overlap the other calls; inactive = mostly above about 0.92. Some of the results follow.

Assay: chemical genetic growth profiling, strain panel (AID 1159580);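 note: tested at 20 µM; growth read once vehicle control cultures reached saturation at 30 °C; 1 = growth at the plate median or of vehicle wells; lower values mean less growth of the strain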
Conditions: S. cerevisiae deletion strains, growth OD

Measured: normalized growth

O=c1[nH]c(=O)n([C@H]2C[C@H](O)[C@@H](CO)O2)cc1Br
inactive: locus YAL013W, strain DEP1, stronger effect = lower value 1 | locus YAL040C, strain CLN3, stronger effect = lower value 1.08 | locus YDR363W, strain ESC2, stronger effect = lower value 1.01 | locus YER002W, strain NOP16, stronger effect = lower value 1.01 | locus YNL175C, strain NOP13, stronger effect = lower value 1 | locus YNL197C, strain WHI3, stronger effect = lower value 1 | locus YNL224C, strain SQS1, stronger effect = lower value 1 | locus YNL322C, strain KRE1, stronger effect = lower value 1.02 | locus YOR083W, strain WHI5 (second series), stronger effect = lower value 0.991
